Reference: ChEMBL document CHEMBL1961873, “Compounds: GSK PKIS; Assays: Nanosyn kinase panel” (2012)

Target: T1, Dual specificity tyrosine-phosphorylation-regulated kinase 2 (Homo sapiens) (UniProt Q92630)
T1 sequence (whole entry): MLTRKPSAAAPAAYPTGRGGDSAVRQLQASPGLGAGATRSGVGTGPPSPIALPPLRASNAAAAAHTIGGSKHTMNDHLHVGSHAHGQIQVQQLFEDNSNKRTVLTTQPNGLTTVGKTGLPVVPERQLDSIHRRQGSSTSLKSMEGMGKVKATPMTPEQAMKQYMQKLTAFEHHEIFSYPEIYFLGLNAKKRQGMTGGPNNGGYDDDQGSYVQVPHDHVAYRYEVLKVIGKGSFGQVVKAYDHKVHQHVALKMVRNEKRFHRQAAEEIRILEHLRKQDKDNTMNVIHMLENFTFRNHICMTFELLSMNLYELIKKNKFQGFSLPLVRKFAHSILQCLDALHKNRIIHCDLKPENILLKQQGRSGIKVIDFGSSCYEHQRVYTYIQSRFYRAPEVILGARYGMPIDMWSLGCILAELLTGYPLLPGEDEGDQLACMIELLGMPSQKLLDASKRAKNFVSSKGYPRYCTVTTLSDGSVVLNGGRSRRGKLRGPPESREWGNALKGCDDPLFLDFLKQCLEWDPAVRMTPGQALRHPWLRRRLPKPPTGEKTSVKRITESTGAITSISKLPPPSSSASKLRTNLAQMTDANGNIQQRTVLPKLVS
Conditions: at 0.1 µM

Question: How did the inhibition turn out when `NS(=O)(=O)c1ccc(-c2ccc3c(NC(=O)C4CC4)n[nH]c3c2)cc1` was run?
Answer: 1.63%

Question: With `CCn1c(-c2nonc2N)nc2c(C#CC(C)(C)O)ncc(OCC3CCNCC3)c21` as the compound, how does the inhibition read?
Answer: 1.35%

Question: For `CCn1c(-c2nonc2N)nc2c(C#CCN)ncc(OCCCN)c21`, which inhibition is on record?
Answer: -2.75%

Question: How did the inhibition turn out when `Nc1nonc1-c1nc2cnccc2n1C1CCCCC1` was run?
Answer: -2.75%

Question: For `COc1cccc(COc2cc(-n3cnc4ccccc43)sc2C(N)=O)c1`, which inhibition is on record?
Answer: -0.21%

Question: With `NS(=O)(=O)c1ccc(N/C=C2\C(=O)Nc3ccc4ncsc4c32)cc1` as the compound, how does the inhibition read?
Answer: 6.51%

Question: `Fc1ccc(-c2ncn(C3CCNCC3)c2-c2ccnc(Oc3ccccc3)n2)cc1` was tested. Which inhibition did it give?
Answer: 1.43%

Question: With `CCn1c(-c2nonc2N)nc2c(C#CC(C)(C)O)nc(O[C@@H](CN)c3ccccc3)cc21` as the compound, how does the inhibition read?
Answer: -1.27%

Question: With `COc1cc2c(cc1Nc1nc(Nc3ccsc3C(N)=O)c3cc[nH]c3n1)N(C(=O)CN(C)C)CCC2` as the compound, how does the inhibition read?
Answer: -0.67%

Question: With `Cc1cc(-c2ccco2)cc(C)c1/C=C/c1cncc(-c2nn[nH]n2)c1` as the compound, how does the inhibition read?
Answer: -0.1%

Question: How did the inhibition turn out when `CCn1c(-c2nonc2N)nc2c(C#CC(C)(C)O)ncc(OC[C@@H]3CCCN3)c21` was run?
Answer: 0.4%

Question: With `COc1cc(C=NNc2ncnc3c2cnn3Cc2ccccc2)ccc1O` as the compound, how does the inhibition read?
Answer: -4.67%

Question: For `NC(=O)c1sc(-n2cnc3cc(C(F)(F)F)ccc32)cc1OCc1ccccc1Br`, which inhibition is on record?
Answer: 1.75%

Question: For `COc1cccc(-n2ncc3c(N/N=C/c4ccncc4)ncnc32)c1`, which inhibition is on record?
Answer: 14.2%

Target: T1, Dual specificity tyrosine-phosphorylation-regulated kinase 2 (Homo sapiens)
Conditions: at 1 µM

Question: `NS(=O)(=O)c1ccc(-c2ccc3c(NC(=O)C4CC4)n[nH]c3c2)cc1` was tested. Which inhibition did it give?
Answer: 3.47%

Question: Which inhibition does the source give for `CCn1c(-c2nonc2N)nc2c(C#CC(C)(C)O)ncc(OCC3CCNCC3)c21` here?
Answer: 1.98%

Question: `CCn1c(-c2nonc2N)nc2c(C#CCN)ncc(OCCCN)c21` was tested. Which inhibition did it give?
Answer: -1.66%

Question: With `Nc1nonc1-c1nc2cnccc2n1C1CCCCC1` as the compound, how does the inhibition read?
Answer: -0.12%

Question: How did the inhibition turn out when `COc1cccc(COc2cc(-n3cnc4ccccc43)sc2C(N)=O)c1` was run?
Answer: -2.08%

Question: `NS(=O)(=O)c1ccc(N/C=C2\C(=O)Nc3ccc4ncsc4c32)cc1` was tested. Which inhibition did it give?
Answer: 29%

Question: How did the inhibition turn out when `Fc1ccc(-c2ncn(C3CCNCC3)c2-c2ccnc(Oc3ccccc3)n2)cc1` was run?
Answer: 0.78%

Question: Which inhibition does the source give for `CCn1c(-c2nonc2N)nc2c(C#CC(C)(C)O)nc(O[C@@H](CN)c3ccccc3)cc21` here?
Answer: 0.08%

Question: For `COc1cc2c(cc1Nc1nc(Nc3ccsc3C(N)=O)c3cc[nH]c3n1)N(C(=O)CN(C)C)CCC2`, which inhibition is on record?
Answer: -2.75%

Question: With `Cc1cc(-c2ccco2)cc(C)c1/C=C/c1cncc(-c2nn[nH]n2)c1` as the compound, how does the inhibition read?
Answer: -1.43%

Question: `CCn1c(-c2nonc2N)nc2c(C#CC(C)(C)O)ncc(OC[C@@H]3CCCN3)c21` was tested. Which inhibition did it give?
Answer: -2.07%

Question: `COc1cc(C=NNc2ncnc3c2cnn3Cc2ccccc2)ccc1O` was tested. Which inhibition did it give?
Answer: -1.79%

Question: With `NC(=O)c1sc(-n2cnc3cc(C(F)(F)F)ccc32)cc1OCc1ccccc1Br` as the compound, how does the inhibition read?
Answer: 0.34%

Question: With `COc1cccc(-n2ncc3c(N/N=C/c4ccncc4)ncnc32)c1` as the compound, how does the inhibition read?
Answer: 58.9%

Target: Glycogen synthase kinase-3 alpha (Homo sapiens) (UniProt P49840)
Conditions: at 0.1 µM

Sequence of Glycogen synthase kinase-3 alpha (Homo sapiens) (P49840 2-483 limits assumed): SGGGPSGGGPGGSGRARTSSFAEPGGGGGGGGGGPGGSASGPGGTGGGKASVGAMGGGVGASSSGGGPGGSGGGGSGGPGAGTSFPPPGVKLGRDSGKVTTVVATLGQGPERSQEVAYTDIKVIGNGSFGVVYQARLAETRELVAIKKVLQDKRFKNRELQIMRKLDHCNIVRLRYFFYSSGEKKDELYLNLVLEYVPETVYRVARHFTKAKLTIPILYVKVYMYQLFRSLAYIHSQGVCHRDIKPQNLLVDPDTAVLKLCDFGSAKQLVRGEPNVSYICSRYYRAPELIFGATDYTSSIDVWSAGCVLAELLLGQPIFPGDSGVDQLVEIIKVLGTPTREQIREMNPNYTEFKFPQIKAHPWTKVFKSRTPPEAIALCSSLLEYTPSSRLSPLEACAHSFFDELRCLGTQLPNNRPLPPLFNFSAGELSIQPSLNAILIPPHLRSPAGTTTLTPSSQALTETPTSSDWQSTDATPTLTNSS

Question: Which inhibition does the source give for `NS(=O)(=O)c1ccc(-c2ccc3c(NC(=O)C4CC4)n[nH]c3c2)cc1` here?
Answer: 5.27%

Question: Which inhibition does the source give for `CCn1c(-c2nonc2N)nc2c(C#CC(C)(C)O)ncc(OCC3CCNCC3)c21` here?
Answer: 12.9%

Question: How did the inhibition turn out when `CCn1c(-c2nonc2N)nc2c(C#CCN)ncc(OCCCN)c21` was run?
Answer: 0.52%

Question: For `Nc1nonc1-c1nc2cnccc2n1C1CCCCC1`, which inhibition is on record?
Answer: 66.1%

Question: Which inhibition does the source give for `COc1cccc(COc2cc(-n3cnc4ccccc43)sc2C(N)=O)c1` here?
Answer: 1.06%

Question: With `NS(=O)(=O)c1ccc(N/C=C2\C(=O)Nc3ccc4ncsc4c32)cc1` as the compound, how does the inhibition read?
Answer: 25.2%

Question: How did the inhibition turn out when `Fc1ccc(-c2ncn(C3CCNCC3)c2-c2ccnc(Oc3ccccc3)n2)cc1` was run?
Answer: -1.47%

Question: Which inhibition does the source give for `CCn1c(-c2nonc2N)nc2c(C#CC(C)(C)O)nc(O[C@@H](CN)c3ccccc3)cc21` here?
Answer: 52.7%

Question: Which inhibition does the source give for `COc1cc2c(cc1Nc1nc(Nc3ccsc3C(N)=O)c3cc[nH]c3n1)N(C(=O)CN(C)C)CCC2` here?
Answer: 1.22%

Question: Which inhibition does the source give for `Cc1cc(-c2ccco2)cc(C)c1/C=C/c1cncc(-c2nn[nH]n2)c1` here?
Answer: 0.36%

Question: With `CCn1c(-c2nonc2N)nc2c(C#CC(C)(C)O)ncc(OC[C@@H]3CCCN3)c21` as the compound, how does the inhibition read?
Answer: 9.78%

Question: For `COc1cc(C=NNc2ncnc3c2cnn3Cc2ccccc2)ccc1O`, which inhibition is on record?
Answer: 5.54%

Question: With `NC(=O)c1sc(-n2cnc3cc(C(F)(F)F)ccc32)cc1OCc1ccccc1Br` as the compound, how does the inhibition read?
Answer: 1.61%

Question: How did the inhibition turn out when `COc1cccc(-n2ncc3c(N/N=C/c4ccncc4)ncnc32)c1` was run?
Answer: 85.7%

Target: Glycogen synthase kinase-3 alpha (Homo sapiens) (UniProt P49840)
Conditions: at 1 µM

Question: With `NS(=O)(=O)c1ccc(-c2ccc3c(NC(=O)C4CC4)n[nH]c3c2)cc1` as the compound, how does the inhibition read?
Answer: 8.87%

Question: Which inhibition does the source give for `CCn1c(-c2nonc2N)nc2c(C#CC(C)(C)O)ncc(OCC3CCNCC3)c21` here?
Answer: 53.9%

Question: For `CCn1c(-c2nonc2N)nc2c(C#CCN)ncc(OCCCN)c21`, which inhibition is on record?
Answer: 9.28%

Question: `Nc1nonc1-c1nc2cnccc2n1C1CCCCC1` was tested. Which inhibition did it give?
Answer: 90.8%

Question: For `COc1cccc(COc2cc(-n3cnc4ccccc43)sc2C(N)=O)c1`, which inhibition is on record?
Answer: 3.48%

Question: `NS(=O)(=O)c1ccc(N/C=C2\C(=O)Nc3ccc4ncsc4c32)cc1` was tested. Which inhibition did it give?
Answer: 62.8%

Question: `Fc1ccc(-c2ncn(C3CCNCC3)c2-c2ccnc(Oc3ccccc3)n2)cc1` was tested. Which inhibition did it give?
Answer: -2.08%

Question: With `CCn1c(-c2nonc2N)nc2c(C#CC(C)(C)O)nc(O[C@@H](CN)c3ccccc3)cc21` as the compound, how does the inhibition read?
Answer: 86.1%

Question: How did the inhibition turn out when `COc1cc2c(cc1Nc1nc(Nc3ccsc3C(N)=O)c3cc[nH]c3n1)N(C(=O)CN(C)C)CCC2` was run?
Answer: 0.89%

Question: For `Cc1cc(-c2ccco2)cc(C)c1/C=C/c1cncc(-c2nn[nH]n2)c1`, which inhibition is on record?
Answer: 0.72%

Question: How did the inhibition turn out when `CCn1c(-c2nonc2N)nc2c(C#CC(C)(C)O)ncc(OC[C@@H]3CCCN3)c21` was run?
Answer: 44.4%

Question: Which inhibition does the source give for `COc1cc(C=NNc2ncnc3c2cnn3Cc2ccccc2)ccc1O` here?
Answer: 19.6%

Question: How did the inhibition turn out when `NC(=O)c1sc(-n2cnc3cc(C(F)(F)F)ccc32)cc1OCc1ccccc1Br` was run?
Answer: 2.55%

Question: For `COc1cccc(-n2ncc3c(N/N=C/c4ccncc4)ncnc32)c1`, which inhibition is on record?
Answer: 90%
